{
  "source": "PubChem BioAssay (NCATS)",
  "note": "Records with an inconclusive call do not appear. Entries that show only a call come without a potency. Activity calls are given as the source filed them. Calls follow the shape of the dose curve; as a rule, active = well fitted inhibition curve with a large enough effect; inconclusive = small, poorly fitted or top-dose-only effect; inactive = no such curve, though single readings can be large or run the other way. Potency is read from the fitted curve at half-maximal effect.",
  "data": [
    {"assay": "qHTS to identify inhibitors of the type 1 interferon - major histocompatibility complex class I in skeletal muscle: primary screen against the NCATS Mechanism Interrogation Plate v5.0 (MIPE) Libary (AID 1347411); also: nearly all actives have a fitted effect of over 65% in size", "conditions": "iHSKM cells + IFN-b, HiBiT-tagged MHC-I luminescence, 24 h; series mostly up to 45.8 µM", "summary_of_the_method": "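Cells were genome-edited human myoblasts carrying a HiBit tag on endogenous HLA-B. They were treated with IFN-beta (4.0 ng/ml) and titrated compounds (top 46 uM) for 24 hrs before lytic HiBiT detection.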", "values": [
      {"smiles": "Cc1[nH]c(/C=C2\\C(=O)Nc3ccc(S(=O)(=O)N(C)c4cccc(Cl)c4)cc32)c(C)c1C(=O)N1CCN(C)CC1", "Potency": "16.5 µM (active)"},
      {"smiles": "O=C(N[C@H]1CCC[C@H](CO)C1)C1CCN(c2nc3cc(Cl)c(-c4ccc(Cl)cc4)cc3o2)CC1", "Potency": "inactive"},
      {"smiles": "C[C@H](CN(C)C)Oc1nc(Nc2cc3cccc(Cl)c3cn2)cnc1C#N", "Potency": "inactive"},
      {"smiles": "C[C@@H]1CN(CC(=O)N2CC(C)(C)c3ncc(Cc4ccc(F)cc4)cc32)[C@@H](CN2CCOC[C@H]2C)CN1", "Potency": "inactive"},
      {"smiles": "C=CCNC1=C2C[C@@H](C)C[C@H](OC)[C@H](O)[C@@H](C)/C=C(\\C)[C@H](OC(N)=O)[C@@H](OC)/C=C\\C=C(/C)C(=O)NC(=CC1=O)C2=O", "Potency": "0.829 µM (active)"},
      {"smiles": "Cc1cc(C(=O)Nc2cc(Nc3ccc4c(/C=C/c5ccccn5)n[nH]c4c3)ccc2F)n(C)n1", "Potency": "29.4 µM (active)"},
      {"smiles": "Cn1cc(-c2cnn3c(N)c(Br)c(C4CCCNC4)nc23)cn1", "note": "(stereo not given)", "Potency": "inactive"},
      {"smiles": "C1=C/COCc2cc(ccc2OCCN2CCCC2)Nc2nccc(n2)-c2cccc(c2)COC/1", "Potency": "2.34 µM (active)"},
      {"smiles": "CC(/C=C/C(=O)NO)=C\\[C@@H](C)C(=O)c1ccc(N(C)C)cc1", "Potency": "2.08 µM (active)"},
      {"smiles": "C[C@@H]1COCCN1c1cc(=O)n2c(n1)N(Cc1cncc(Cl)c1)[C@H](C(F)(F)F)CC2", "Potency": "inactive"},
      {"smiles": "CN(C)N(C)C(=O)[C@@]1(Cc2ccccc2)CCCN(C(=O)[C@@H](Cc2c[nH]c3ccccc23)NC(=O)C(C)(C)N)C1", "Potency": "inactive"},
      {"smiles": "CC[C@@H](C)Nc1cc(C(=O)NC2CC3CC[C@@H](C2)N3c2ccc(C(=O)C3CC3)cn2)c(C)cc1C(N)=O", "note": "(stereo not given in full)", "Potency": "0.117 µM (active)"},
      {"smiles": "COc1ccccc1C(=O)Nc1cc2c(cc1N1CCCC1)n(C)c(=O)n2C", "Potency": "inactive"},
      {"smiles": "Cc1cccc(CC(=O)N2CCc3c2ccc(-c2cn(C)c4ncnc(N)c24)c3F)n1", "Potency": "inactive"},
      {"smiles": "CS(=O)(=O)c1ccc(Oc2cc(F)cc(C#N)c2)c2c1[C@H](O)C(F)(F)C2", "Potency": "inactive"}
    ]}
  ]
}
